According to PubChem BioAssay (NCATS):
Inconclusive results are not listed. Where a call stands in place of a potency, no number is given. The source made the active and inactive calls. The call rests on the fitted dose curve; in most records, active means well fitted inhibition curve with a large enough effect; inconclusive means small, poorly fitted or top-dose-only effect; inactive means no such curve, though single readings can be large or run the other way.

Experiment: NS1 protein of Zika virus - qHTS assay to identify small molecule inhibitors in human HEK 293 cells (AID 1347053); further: nearly all actives have a fitted effect of over 55% in size
Conditions: HEK293 ZIKV MR766 infection, NS1 TR-FRET, 24 h; series mostly up to 46.1 µM
Procedure, shortened: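 TR-FRET signal from two anti-ZIKV NS1 antibodies quantified NS1 in HEK 293 cells 24 h after MR766 infection at MOI = 0.5; compounds were added 1 h before virus. Uninfected cells and infected cells defined the NS1 normalization range.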
Potency means the concentration at half of the fitted maximal effect.

Compound	Potency
Cc1nc(NC(=O)N2CCC[C@@H]2C(N)=O)sc1-c1csc(C(C)(C)C)n1	inactive
CN1CCC[C@H]1CCO[C@](C)(c1ccccc1)c1ccc(Cl)cc1	inactive
O=[N+]([O-])c1ccc(Nc2ccccc2-c2ccccc2)c2nonc12	inactive
Cc1cnc(CNC(=O)c2c(=O)c3ccc(N4CCCN(C)CC4)nc3n3c2sc2ccccc23)cn1	inactive
NC(=O)c1noc([C@H](CCCC2CCCCC2)CC(=O)NO)n1	13.2 µM (active)
CN1CCN(c2ncc(-c3cc(Cl)cc(Cl)c3Cl)c(N)n2)CC1	inactive
COc1c(C)cnc(Cn2cnc3c(Cl)nc(N)nc32)c1C	inactive
O=C1CN2Cc3c(ccc(Cl)c3Cl)N=C2N1	inactive
Cc1cc(-c2ncc(CC(=O)Nc3ccc(-c4cnccn4)cn3)cc2C)ccn1	inactive
CCC[C@H](Nc1nc(-c2ccc(NC(=O)NCC)c(OC)c2)ncc1C)c1cccnc1	0.0093 µM (active)
CC[C@H](C)n1cc(C)c2c(C(=O)NCc3c(C)cc(C)[nH]c3=O)cc(-c3ccc(N4CCNCC4)nc3)cc21	inactive
C[C@@]1(C(=O)Nc2ccc(F)nc2)CCCN1c1nc(Nc2cc(C3CC3)[nH]n2)c2cccn2n1	inactive
Cc1[nH]c(C=C2C(=O)Nc3ccc(S(=O)(=O)N(C)c4cccc(Cl)c4)cc32)c(C)c1C(=O)N1CCN(C)CC1	inactive
CCCCC(C=O)NC(=O)C(CC(C)C)NC(=O)OCc1ccccc1 (configuration not stated)	inactive
CCNC(=O)Nc1ccc(Oc2ncnc(N)c2C=NOC)cc1Cl	inactive
Nc1ncnc2c1c(-c1cccc(OCc3ccccc3)c1)cn2C1CC(CN2CCC2)C1 (configuration not stated)	inactive
Cc1cccc(Nc2nc(N[C@@H]3CCCC[C@H]3N)ncc2C(N)=O)c1	23.5 µM (active)
Nc1ccn([C@@H]2O[C@H](CO)[C@@H](O)[C@H]2O)c(=O)n1	inactive
CCC[C@H](N[C@@H](C)C(=O)N1[C@@H]2CCCC[C@H]2C[C@H]1C(=O)O)C(=O)OCC	inactive

Compound	Potency
COc1cc([C@@H]2c3cc4c(cc3[C@@H](O[C@@H]3O[C@@H]5CO[C@@H](C)O[C@@H]5[C@H](O)[C@@H]3O)[C@H]3COC(=O)[C@H]23)OCO4)cc(OC)c1O	1.18 µM (active)
O=C(CCCN1CCN(c2ccc(F)cc2)CC1)NC1c2ccccc2CSc2ccccc21 (configuration not stated)	inactive
COc1ccc2nc3cc(Cl)ccc3c(Nc3cc(CN4CCCC4)c(O)c(CN4CCCC4)c3)c2n1	inactive
C=C1[C@H](n2cnc3c(=O)[nH]c(N)nc32)C[C@H](O)[C@H]1CO	inactive
O=C(O)Cc1cccc(OCCCN(Cc2cccc(C(F)(F)F)c2Cl)CC(c2ccccc2)c2ccccc2)c1	inactive
CC(=O)OCC(=O)[C@@]12OC(C)(C)O[C@H]1C[C@H]1[C@@H]3C[C@H](F)C4=CC(=O)C=C[C@]4(C)[C@@]3(F)[C@@H](O)C[C@@]12C	inactive
C[C@@H]1O[C@@H](O[C@H]2CC[C@@]3(C)[C@H](CC[C@@H]4[C@H]3C[C@@H](O)[C@]3(C)[C@@H](C5=CC(=O)OC5)CC[C@]43O)C2)C[C@H](O)[C@@H]1O[C@H]1C[C@H](O)[C@H](O[C@H]2C[C@H](O)[C@@H](O)[C@@H](C)O2)[C@H](C)O1 (stereo in doubt)	0.136 µM (active)
C[C@@H]1[C@H](O)[C@@H](C)C=CC=CC=CC=CC=CC=CC=C[C@H](O[C@@H]2O[C@H](C)[C@H](O)[C@H](N)[C@@H]2O)C[C@@H]2O[C@](O)(C[C@@H](O)C[C@@H](O)[C@H](O)CC[C@@H](O)C[C@@H](O)CC(=O)O[C@H]1C)C[C@H](O)[C@@H]2C(=O)O	inactive
OC(c1cc(C(F)(F)F)nc2c(C(F)(F)F)cccc12)C1CCCCN1 (configuration not stated)	10.5 µM (active)
Cc1cn([C@@H]2C[C@@H](O)[C@H](CO)O2)c(=O)[nH]c1=O	inactive
Cc1ccc2c(c1)C(=O)[C@]1(O)CCN(c3ccccc3)C1=N2	inactive
CC(O)=C(C#N)C(=O)Nc1ccc(C(F)(F)F)cc1	13.2 µM (active)
CC=C(C(=CC)c1ccc(O)cc1)c1ccc(O)cc1	inactive
COc1ccc2cc1Oc1ccc(cc1)C[C@H]1c3cc(c(OC)cc3CCN1C)Oc1c(OC)c(OC)cc3c1[C@H](C2)N(C)CC3	inactive
CC(C)(C)c1nc(-c2cccc(NS(=O)(=O)c3c(F)cccc3F)c2F)c(-c2ccnc(N)n2)s1	inactive
N#CC1(c2cccc(C(=O)Nc3cc(Oc4ccc5nc(NC(=O)C6CC6)sc5n4)ccc3F)c2Cl)CC1	2.35 µM (active)
O=c1[nH]nc(OCCCc2ccc(Cl)cc2)c(NCc2cccnc2)c1Br	inactive
CC(=O)OCC(=O)[C@@]1(O)CC[C@H]2[C@@H]3CCC4=CC(=O)C=C[C@]4(C)[C@@H]3[C@@H](O)C[C@@]21C	inactive
